The source of these data is ChEMBL document CHEMBL3988442, “University of Dundee, Small-Polar-MMV Screening Library” (2021).

Each structure is given as a SMILES string.

The assay has as its target T1, Tyrosyl-tRNA synthetase, putative (Trypanosoma cruzi (strain CL Brener)) (UniProt Q4DSP6).
T1 sequence (whole entry): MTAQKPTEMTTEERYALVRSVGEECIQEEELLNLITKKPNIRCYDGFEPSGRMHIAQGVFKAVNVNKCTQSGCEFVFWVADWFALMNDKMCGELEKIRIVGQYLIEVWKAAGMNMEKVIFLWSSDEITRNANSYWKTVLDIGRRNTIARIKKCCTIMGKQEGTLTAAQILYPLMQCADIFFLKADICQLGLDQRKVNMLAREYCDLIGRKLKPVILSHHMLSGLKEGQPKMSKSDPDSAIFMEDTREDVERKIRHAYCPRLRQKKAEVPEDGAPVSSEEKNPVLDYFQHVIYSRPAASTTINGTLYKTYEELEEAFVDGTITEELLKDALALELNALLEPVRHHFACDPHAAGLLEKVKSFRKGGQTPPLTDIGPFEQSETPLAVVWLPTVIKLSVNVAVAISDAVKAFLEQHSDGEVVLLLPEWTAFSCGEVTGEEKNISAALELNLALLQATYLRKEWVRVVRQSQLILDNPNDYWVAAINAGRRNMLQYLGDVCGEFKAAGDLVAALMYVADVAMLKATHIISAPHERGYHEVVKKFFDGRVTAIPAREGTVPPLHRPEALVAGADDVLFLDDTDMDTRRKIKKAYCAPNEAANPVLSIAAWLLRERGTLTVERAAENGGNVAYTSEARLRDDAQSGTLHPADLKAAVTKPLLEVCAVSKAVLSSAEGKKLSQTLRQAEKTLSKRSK
The experiment in a line: Trypanosoma cruzi tyrosyl tRNA synthetase (TcYRS) _High Tyrosine SOP. The note with it: 30 µM. It is filed as functional. The arrangement: scale not given: in the data most compounds retested in dose-response had high values.
Turning to `CNC(=O)C1CCN(C(=O)c2ccn(-c3ccc(F)cc3)n2)CC1`, the Percent Effect came to 10.9%. In the case of `COc1cccc([C@@H]2CN(C(=O)c3ccc(C)cc3O)C[C@H]2C(=O)O)c1`, the Percent Effect is 3.23%. The figure for `O=C(Cc1cccc(F)c1)NCCNCc1ccco1` is 3.88%; for `Cc1ncsc1C(=O)NC1CCN(CC(=O)NCc2ccccc2)CC1` it is 9.36%. The figure for `CCN1CC(C(=O)N(C)Cc2ccon2)CC1=O` (centres undefined) is -1.07%; for `COCc1c(C(=O)O)nnn1Cc1cccc(C(F)(F)F)c1` it is 3.17%. With `O=C(NCC(O)c1cccc(F)c1)c1cccnc1O` (centres undefined), the Percent Effect was 7.29%. With `Cc1nc(CN2CCOC(Cn3cncn3)C2)nc2ccccc12` (centres undefined) the figure was 5.71%.

On to `CCc1nnc2n1CCN(C(=O)CN(C)Cc1ccccc1)C2`, for which the Percent Effect was determined as 4.43%. The figure for `CCn1nc(C)c(CNC(=O)c2cn(CCC3CCCCN3)nn2)c1C` (centres undefined) is 7.1%; for `CCS(=O)(=O)Nc1ccc(C(=O)NCCCN2CCCC2)cc1` it is 4.25%; for `COc1cccc(CN(C)C(=O)CSc2ccc3c(c2)OCCO3)c1` it is -4.25%.

Consider `CC(C)c1cnc(CNc2c(F)cccc2-n2cccn2)o1`, for which the Percent Effect was -1.05%.

For the molecule `O=S(=O)(Cc1ccccc1F)NCCCN1CCCCC1`, the Percent Effect was 1.64%. The figure for `CN(C)S(=O)(=O)N1CC[C@@H]2CN(Cc3cnn(C)c3)C[C@@H]2C1` is -1.06%.

For the molecule `CN(C(=O)Cc1ccc2c(c1)OCCO2)C1CCCC1`, the Percent Effect amounted to 3.19%.

As to `C1CC(NCc2nc(C3CC3)no2)CN(Cc2noc(C3CC3)n2)C1` (centres undefined), the Percent Effect was -0.493%.

As to `COCCN1C[C@@H]2CCCO[C@@H]2[C@H](NC(=O)c2cnccn2)C1`, the Percent Effect worked out at 5.21%. The figure for `Cc1nc2cc(C(=O)N3CCCC(n4cncn4)C3)ccc2n1C` (centres undefined) is 3.96%; for `Cc1ccc(CN2CC(C(=O)N3CCCC3)C3(CCOCC3)C2)s1` (centres undefined) it is 2.08%. With `Cc1cc(C2CCCN(C(=O)c3cnn(C)c3)C2)ccn1` (centres undefined) the figure was 8.6%; with `COC(=O)N1CCCN(C(=O)NCc2ccc(Cl)s2)CC1`, 7.29%. Take `NC(=O)CN1CCCN(C(=O)c2ccn(-c3ccccc3)n2)CC1`: the Percent Effect is 5.26%.

Consider `CCc1nnc(CN2CCN(C(=O)c3cc4ccccc4[nH]3)CC2)o1`, for which the Percent Effect stood at 1.91%. For the molecule `Cn1ncc2c(=O)[nH]c(CN3CCC(Cc4ccccc4)CC3)nc21`, the Percent Effect was 9.36%. With `COCCN1C(=O)CO[C@H]2CN(Cc3c[nH]nc3-c3ccccc3)C[C@@H]21` the figure was 2.15%; with `CC(C(N)=O)S(=O)(=O)Cc1cc(Cl)c2c(c1)OCO2` (centres undefined), 5.42%. In the case of `COc1ccc2cc(C(=O)N3CCCCC3CC(N)=O)[nH]c2c1` (centres undefined), the Percent Effect turned out to be 5.83%. With `CC(C)c1nccn1C1CCCN(C(=O)c2cnc[nH]2)C1` (centres undefined) the figure was 5.42%; with `COc1ccc(C(=O)N2CCC(Nc3ccc(C)nn3)CC2)c(F)c1`, 7.29%; with `O=C(c1cnco1)N1C[C@@H]2CC[C@H](Oc3ccccc3F)[C@@H]2C1`, -4.3%. In the case of `CN(C)C(=O)Cc1nc(CN2CCOC(Cn3cccn3)C2)cs1` (centres undefined), the Percent Effect came to 0%.

Consider `Cc1ccoc1-c1nnc(CNCCn2cccn2)o1`, for which the Percent Effect is 7.39%. With `O=C(NCc1cnc2n1CCN(Cc1ccsc1)CC2)C1CCC1`, the Percent Effect is 7.53%. Regarding `Cc1ccc(C2CCCCCN2Cc2cn(C)nc2C)s1` (centres undefined), the Percent Effect was 0%. As to `Cc1cccc(COC[C@H]2CC[C@H]3[C@H](CCN3C(=O)CC3CC3)O2)n1`, the Percent Effect turned out to be 7.45%. In the case of `CC(Cn1cccn1)NC(=O)N(C)Cc1ccc(Cl)s1` (centres undefined), the Percent Effect is -1.48%. In the case of `Fc1ccc(-c2nnc(CN3CCOC(Cn4cncn4)C3)o2)cc1` (centres undefined), the Percent Effect amounted to 0.971%.

On to `CCc1noc(C2CCCCN2C(=O)c2nnc3ccccc3n2)n1` (centres undefined), for which the Percent Effect worked out at 11.6%.
